# According to PubChem BioAssay:
# This is one part of the list. Records with an inconclusive call do not appear. The source made the active and inactive calls.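 How the source made its calls, unless noted: active means thallium entry rate above the same plate's blocked-transporter control wells by more than 3 SD; inconclusive means the two repeat wells disagree; inactive means the rest.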
# Legend:
# [1] = biological target: Solute carrier family 12 member 5 (Homo sapiens) (UniProt Q9H2X9); assay: retest of KCC2 transport modulators without sodium – cell-based, HEK293 KCC2, thallium flux, secondary assay, confirmation (AID 1713;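 active means thallium flux slope above the same plate's solvent-only control mean plus 3 SD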); settings: FluoZin2 fluorescence, at 10 µM, stronger effect = higher value
# Solute carrier family 12 member 5 (Homo sapiens), sequence (Q9H2X9 whole entry, looked up): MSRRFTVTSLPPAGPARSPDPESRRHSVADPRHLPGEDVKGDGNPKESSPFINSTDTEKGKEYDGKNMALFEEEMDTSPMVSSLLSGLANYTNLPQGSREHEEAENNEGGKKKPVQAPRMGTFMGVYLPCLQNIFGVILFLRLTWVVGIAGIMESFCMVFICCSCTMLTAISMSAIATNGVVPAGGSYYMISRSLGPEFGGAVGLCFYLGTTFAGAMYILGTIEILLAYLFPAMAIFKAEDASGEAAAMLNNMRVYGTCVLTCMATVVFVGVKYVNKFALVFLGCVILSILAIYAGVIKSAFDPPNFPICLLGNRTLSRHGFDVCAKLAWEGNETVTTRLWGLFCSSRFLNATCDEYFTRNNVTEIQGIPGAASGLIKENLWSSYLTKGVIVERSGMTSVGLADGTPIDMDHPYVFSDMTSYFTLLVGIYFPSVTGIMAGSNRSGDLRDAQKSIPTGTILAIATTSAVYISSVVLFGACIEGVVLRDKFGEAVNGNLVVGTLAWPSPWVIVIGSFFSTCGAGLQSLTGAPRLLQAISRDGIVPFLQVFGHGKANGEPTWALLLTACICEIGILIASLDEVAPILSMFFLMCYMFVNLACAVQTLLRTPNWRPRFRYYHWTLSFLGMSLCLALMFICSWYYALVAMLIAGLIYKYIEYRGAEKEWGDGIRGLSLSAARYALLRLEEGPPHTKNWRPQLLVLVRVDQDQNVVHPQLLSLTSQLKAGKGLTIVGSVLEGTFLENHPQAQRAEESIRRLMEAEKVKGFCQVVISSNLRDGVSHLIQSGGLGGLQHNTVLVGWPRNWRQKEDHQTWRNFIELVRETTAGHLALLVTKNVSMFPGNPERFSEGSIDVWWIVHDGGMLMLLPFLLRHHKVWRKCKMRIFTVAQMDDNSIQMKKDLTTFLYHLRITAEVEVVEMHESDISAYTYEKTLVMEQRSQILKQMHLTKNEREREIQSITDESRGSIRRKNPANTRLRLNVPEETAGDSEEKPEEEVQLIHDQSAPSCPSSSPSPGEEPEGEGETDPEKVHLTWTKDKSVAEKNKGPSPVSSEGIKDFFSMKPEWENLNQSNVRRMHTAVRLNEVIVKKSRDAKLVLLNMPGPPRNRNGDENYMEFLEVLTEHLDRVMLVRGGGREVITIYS
# PubChem AID 1714 = settings: HEK293-KCC2 + bumetanide/ouabain, thallium flux FluoZin2; at 10 µM; stronger effect = higher value
# [2] = biological target: Solute carrier family 12 member 5 (Homo sapiens) (UniProt Q9H2X9); assay: retest of KCC2 transport modulation, ouabain-free – cell-based, HEK293 KCC2, thallium flux, FluoZin2, secondary assay 2, confirmation (AID 1715;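 active means thallium flux slope more than 3 SD above or below the plate's solvent-only control mean, mostly below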;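 further: raw slope with 0.1% DMSO as baseline and bumetanide as block control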); settings: HEK293-KCC2, thallium flux FluoZin2 fluorescence; at 10 µM; actives lie on both sides; F/F0 rise rate, 10–20 s post-thallium
# [3] = biological target: Solute carrier family 12 member 5 (Homo sapiens) (UniProt Q9H2X9); assay: modulation of KCC2 thallium flux in HEK cells – cell-based, ouabain, retest, confirmation (AID 1717;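 active means thallium flux slope beyond 3 SD from same-plate DMSO control mean in most replicates, usually higher, sometimes lower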;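 further: slope of initial-normalized fluorescence between seconds 10 and 20 after thallium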); settings: HEK293-KCC2, thallium flux FluoZin2 fluorescence, at 10 µM, bidirectional: low = inhibitor, high = activator
# [4] = native HEK Tl+ uptake effects, second counter-screen – HEK cells, counterscreen 2, counter-screen for KCC2 modulator project, confirmation (AID 1718;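 active means thallium flux slope above the same plate's solvent-control mean plus 3 SD in both duplicate wells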;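 further: run without ouabain in cells lacking the KCC2 cotransporter; slope of fluorescence scaled to its starting value between 10 and 20 s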); settings: HEK293 parental, thallium flux FluoZin-2 fluorescence slope; at 10 µM
# [5] = compound effects on native HEK Tl+ uptake – HEK cells, counterscreen 1, counter-screen for KCC2 modulator project, confirmation (AID 1716;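 active means thallium flux rate significantly above the same plate's solvent-only control wells, beyond their mean plus 3 SD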); settings: HEK293 parental cells, thallium flux FluoZin2, ouabain; at 10 µM; baseline-ratio fluorescence slope, 10–20 s after thallium
# [6] = inhibitors of TNFa-induced NFkB p65 translocation, primary screen, imaging, HUVEC, MLSMR starter and 10KST1 sets (AID 438;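 active means inhibition above 20% together with a positive visual image hit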;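 further: compound added about 3h40 before a 20 min TNFalpha stimulation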;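 on inhibition: signal is the nuclear over cytoplasmic p65 intensity ratio per well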); settings: HUVEC TNFa-induced p65 nuclear translocation; cell count: measured here: nuclei count (cytotoxicity indicator), at 2.08 µM; inhibition: at 2 µM, stronger effect = higher value, 0% TNFa-plus-vehicle, 100% no-TNFa wells
# [7] = reduction of polyQ htt aggregates in cells – imaging, exon1htt(103Q)mCFP cells, high-content imaging, primary screen (AID 483;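 active means visual image review flags a hit and inhibition of aggregation exceeds 20%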;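 further: compound exposure lasted 3 days before fixation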;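 on nuclei count: percent of the per-plate median nuclei count of sample wells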); settings: exon1htt(103Q)mCFP cell line, aggregate imaging, at 2 µM; inhibition of aggregation: stronger effect = higher value; nuclei count: measured here: cell count, toxicity
# [8] = endothelial E-selectin expression blockers – imaging, HUVEC, immunofluorescence, MLSMR starter and 10KST1 sets, primary screen (AID 487;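 active means visually confirmed hit in the image check and inhibition above 20%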;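 on inhibition: signal is fraction of cell area covered by stained E-selectin grains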;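 on nuclei count: 100% = median nuclei count of all wells on the same plate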); settings: HUVEC TNFalpha-induced E-selectin immunofluorescence imaging, at 2 µM; inhibition: stronger effect = higher value; nuclei count: measured here: cell number, toxicity
# [9] = Primary imaging screen for DUSP6 inhibitors that restore phospho-Erk in transfected HeLa cells, chemical complementation (AID 609;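 active means compounds giving at least 50% inhibition in the cell-based MKP-3 phosphatase rescue imaging test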;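 on inhibition: phospho-Erk level distribution per well compared with pooled transfected vehicle control wells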); settings: HeLa MKP-3 transfected, phospho-Erk imaging KS statistic, at 10 µM, cells stimulated with TPA for 15 min
# [10] = biological target: Dual specificity protein phosphatase 6 (Homo sapiens) (UniProt Q16828); assay: as above; settings: HeLa MKP-3 transfected, phospho-Erk imaging KS statistic; at 10 µM; stronger effect = higher value; cells stimulated with TPA for 15 min
# Dual specificity protein phosphatase 6 (Homo sapiens), sequence (Q16828 whole entry, looked up): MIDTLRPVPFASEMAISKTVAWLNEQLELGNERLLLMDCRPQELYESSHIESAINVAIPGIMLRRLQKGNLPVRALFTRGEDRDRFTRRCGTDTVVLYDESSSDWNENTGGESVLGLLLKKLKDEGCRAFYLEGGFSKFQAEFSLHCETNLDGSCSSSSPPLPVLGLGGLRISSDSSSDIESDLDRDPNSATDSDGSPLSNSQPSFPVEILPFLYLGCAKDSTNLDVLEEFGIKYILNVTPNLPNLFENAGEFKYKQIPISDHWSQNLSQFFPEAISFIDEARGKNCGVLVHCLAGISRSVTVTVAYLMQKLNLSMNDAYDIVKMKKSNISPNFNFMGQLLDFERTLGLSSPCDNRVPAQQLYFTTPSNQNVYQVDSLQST
# [11] = biological target: Voltage-gated potassium channel subunit beta-2 (Rattus norvegicus) (UniProt P62483); assay: inhibitors of rat Kvbeta2 reductase activity – biochemical, NADPH fluorescence, primary screen (AID 622;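 active means fluorescence slope higher than the sample average by over 3 SD, cut at about -0.22 in these data, passing the limit was not always enough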;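 further: slope of raw intensity against log time taken from 70 to 1610 s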); settings: recombinant KvBeta, 4-cyanobenzaldehyde reduction, at 10 µM, stronger effect = higher value
# Voltage-gated potassium channel subunit beta-2 (Rattus norvegicus), sequence (P62483 whole entry, looked up): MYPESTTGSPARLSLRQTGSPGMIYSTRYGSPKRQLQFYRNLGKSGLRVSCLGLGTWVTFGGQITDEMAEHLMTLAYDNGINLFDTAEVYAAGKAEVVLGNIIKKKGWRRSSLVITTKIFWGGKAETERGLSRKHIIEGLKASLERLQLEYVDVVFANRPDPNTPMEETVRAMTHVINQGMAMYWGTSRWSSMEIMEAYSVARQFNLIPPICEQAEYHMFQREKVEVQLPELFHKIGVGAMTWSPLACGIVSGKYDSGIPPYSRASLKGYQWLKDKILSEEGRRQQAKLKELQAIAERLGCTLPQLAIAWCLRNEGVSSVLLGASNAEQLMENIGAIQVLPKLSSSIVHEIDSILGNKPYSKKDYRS
# [12] = biological target: Voltage-gated potassium channel subunit beta-2 (Rattus norvegicus) (UniProt P62483); assay: enhancers of rat Kvbeta2 NADPH turnover – biochemical, NADPH fluorescence, primary screen (AID 623;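 active means NADPH fluorescence slope more negative than the mean of all samples by about 3 SD, 99.7% confidence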;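 further: fluorescence intensity change per second fitted from 20 to 320 s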); settings: Recombinant KvBeta, NADPH fluorescence decrease slope, 10 min; at 10 µM; stronger effect = lower value
# [13] = biological target: Alpha-2C adrenergic receptor (Homo sapiens) (UniProt P18825); assay: compounds altering alpha2C-coupled GIRK flux – cell-based, HEK293 alpha2C/GIRK1/2, thallium flux, primary screen (AID 624;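 active means fluorescence slope after compound addition differing from the mean of all screened samples at 99.7% confidence, in either direction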;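 further: slope of fluorescence ratio to pre-addition baseline per second over 15 to 24 s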); settings: thallium flux BTC fluorescence, at 10 µM, actives lie on both sides
# Alpha-2C adrenergic receptor (Homo sapiens), sequence (P18825 whole entry, looked up): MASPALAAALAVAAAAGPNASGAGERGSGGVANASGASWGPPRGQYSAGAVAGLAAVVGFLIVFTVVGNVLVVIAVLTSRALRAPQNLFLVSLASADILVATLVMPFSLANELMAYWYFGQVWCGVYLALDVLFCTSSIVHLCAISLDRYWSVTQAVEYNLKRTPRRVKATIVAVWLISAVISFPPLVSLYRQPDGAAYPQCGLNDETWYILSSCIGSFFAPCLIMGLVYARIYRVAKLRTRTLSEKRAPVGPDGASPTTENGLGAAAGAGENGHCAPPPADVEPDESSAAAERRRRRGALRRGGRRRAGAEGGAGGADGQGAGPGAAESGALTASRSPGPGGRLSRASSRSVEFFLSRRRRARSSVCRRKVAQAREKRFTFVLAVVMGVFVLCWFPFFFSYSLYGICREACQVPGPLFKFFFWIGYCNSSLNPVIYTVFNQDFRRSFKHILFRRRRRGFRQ
# [14] = inhibitors of larval lipid processing in zebrafish, primary screen, whole organism, PED6 fluorescence, gall bladder and intestine (AID 686;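 active means a full or partial loss of lipid-probe fluorescence in the fish gall bladder, intestine or both, judged by eye; inactive means no fluorescence loss, or compound toxic to the fish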;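 further: larvae 5 to 7 days old with five fish per well; signal comes from phospholipase A2 cleavage of quenched PED6 carried via bile; overnight exposure to compound and PED6 before scoring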); settings: Zebrafish larvae PED6 lipid processing, fluorescence scoring; screened at 20 µM (by protocol)
# [15] = loss of swimming-algae plug formation – whole organism, Chlamydomonas reinhardtii, WT vs cilia-less mutant, absorbance, 96-well, primary screen (AID 463189;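 active means inhibition at or above 50% relative to wild type and mutant plate controls; inactive means inhibition below 50%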;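 further: 0% = wild type cc124 cells in DMSO and 100% = ciliumless bld1 mutant cells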); settings: Chlamydomonas reinhardtii gravitaxis, OD600 absorbance, 2 days; at 10 µM; stronger effect = higher value
# [16] = blockers of RIG-like receptor reporter activation – cell-based, Sendai virus stimulus, luciferase, 10K MLSCN set, TLR/RLR signaling modifier project, primary screen (AID 602276;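 active means inhibition at or above 50% at 10 µM; inactive means inhibition below 50%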;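 further: firefly luciferase from ISG56 promoter only with Renilla not read in this screen; 0% = Sendai virus plus DMSO and 100% = medium plus DMSO without virus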); settings: HEK293 RL24 IRF3 luciferase reporter, at 10 µM, stronger effect = higher value
# [17] = TLR3 IRF3 reporter activation blockers – cell-based, poly I:C stimulus, luciferase, 10K MLSCN set, primary screen (AID 602277;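 active means inhibition of the reporter signal at or above 50%; inactive means inhibition below 50%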); settings: HEK293-TLR3 RL24 IRF3 luciferase reporter, at 10 µM, stronger effect = higher value
smiles,measurement,setting,value
COc1cccc2sc(Nc3nc(C)c(C(C)=O)s3)nc12,normalised thallium flux (F/F0 slope),[1],0.00922 (inactive)
same,normalized thallium flux,PubChem AID 1714,0.0124 (active)
same,normalized thallium flux,[2],0.0359 (inactive)
same,"raw Tl+ flux slope (below DMSO = inhibition, above = activation)",[3],0.0215 (inactive)
same,thallium flux slope,[4],0.0124 (inactive)
COCCn1c(C)cc(C(=O)CSc2ncnc3sc4c(c23)CCC4)c1C,normalised thallium flux (F/F0 slope),[1],0.0102 (inactive)
same,normalized thallium flux,PubChem AID 1714,0.013 (active)
same,normalized thallium flux,[2],0.0342 (inactive)
same,thallium flux slope,[4],0.0112 (inactive)
Cc1cc(C)c2cc(CN(Cc3cccs3)Cc3nnnn3CC3CCCO3)c(=O)[nH]c2c1 (stereo not drawn),normalised thallium flux (F/F0 slope),[1],0.0146 (inactive)
same,normalized thallium flux,PubChem AID 1714,0.0043 (inactive)
same,thallium flux rate (normalised fluorescence),[5],0.00572 (active)
same,"raw Tl+ flux slope (below DMSO = inhibition, above = activation)",[3],0.0137 (active)
same,thallium flux slope,[4],0.00821 (inactive)
CCCCC(CC)CNC(=O)C(=O)C1C(=O)Nc2ccccc21 (stereo not drawn),normalised thallium flux (F/F0 slope),[1],0.0112 (inactive)
same,normalized thallium flux,PubChem AID 1714,0.0356 (active)
same,normalized thallium flux,[2],0.0322 (inactive)
same,"raw Tl+ flux slope (below DMSO = inhibition, above = activation)",[3],0.0309 (active)
same,thallium flux slope,[4],0.0126 (inactive)
COc1ccccc1N1CCN(C(=O)CSc2ncnc3c2cnn3-c2ccc(C)c(C)c2)CC1,normalised thallium flux (F/F0 slope),[1],0.00591 (inactive)
same,normalized thallium flux,PubChem AID 1714,0.00504 (inactive)
same,normalized thallium flux,[2],0.029 (inactive)
same,"raw Tl+ flux slope (below DMSO = inhibition, above = activation)",[3],0.0176 (inactive)
same,thallium flux slope,[4],0.0103 (inactive)
COc1ccc(Cl)cc1C(=O)NNC(=S)NC(=O)/C=C/c1ccco1,normalised thallium flux (F/F0 slope),[1],0.0165 (inactive)
same,normalized thallium flux,PubChem AID 1714,0.0479 (active)
same,thallium flux rate (normalised fluorescence),[5],0.0367 (active)
same,"raw Tl+ flux slope (below DMSO = inhibition, above = activation)",[3],0.0379 (active)
same,thallium flux slope,[4],0.0335 (active)
CCCCn1c(=S)[nH]c2ncccc2c1=O,normalised thallium flux (F/F0 slope),[1],0.0429 (active)
same,normalized thallium flux,PubChem AID 1714,0.12 (active)
same,"raw Tl+ flux slope (below DMSO = inhibition, above = activation)",[3],0.0884 (active)
same,thallium flux slope,[4],0.0266 (active)
O=C(CSc1ccc(-c2cccs2)nn1)Nc1ccccc1F,normalised thallium flux (F/F0 slope),[1],0.00973 (inactive)
same,normalized thallium flux,PubChem AID 1714,0.00689 (inactive)
same,thallium flux rate (normalised fluorescence),[5],0.00368 (inactive)
same,"raw Tl+ flux slope (below DMSO = inhibition, above = activation)",[3],0.017 (active)
same,thallium flux slope,[4],0.0107 (inactive)
CC1CCCCN1S(=O)(=O)c1ccc(C(=O)Nc2nnc(-c3cccs3)o2)cc1 (stereo not drawn),normalised thallium flux (F/F0 slope),[1],0.0106 (inactive)
same,normalized thallium flux,PubChem AID 1714,0.0292 (active)
same,normalized thallium flux,[2],0.033 (inactive)
same,"raw Tl+ flux slope (below DMSO = inhibition, above = activation)",[3],0.0294 (active)
same,thallium flux slope,[4],0.0123 (inactive)
COC(=O)c1sc(NC(=S)NC(=O)c2ccc(C)cc2)nc1C,normalised thallium flux (F/F0 slope),[1],0.0256 (active)
same,normalized thallium flux,PubChem AID 1714,0.104 (active)
same,thallium flux rate (normalised fluorescence),[5],0.0618 (active)
same,"raw Tl+ flux slope (below DMSO = inhibition, above = activation)",[3],0.0617 (active)
same,thallium flux slope,[4],0.0234 (active)
O=C(Oc1c(-c2ccco2)oc2ccccc2c1=O)c1cccnc1,normalised thallium flux (F/F0 slope),[1],0.0222 (active)
same,normalized thallium flux,PubChem AID 1714,0.0675 (active)
same,normalized thallium flux,[2],0.0399 (inactive)
same,"raw Tl+ flux slope (below DMSO = inhibition, above = activation)",[3],0.0573 (active)
O=c1c2ccccc2[nH]c(=S)n1CCN1CCC(=C(c2ccc(F)cc2)c2ccc(F)cc2)CC1,cell count,[6],603
same,inhibition,[6],-12.2% (inactive)
same,inhibition of aggregation,[7],12% (inactive)
same,nuclei count,[7],92.5%
same,inhibition,[8],-105% (inactive)
same,nuclei count,[8],132%
same,z-score,[9]; measured here: cell density z-score,-1.63
same,z-score,[9]; measured here: nuclear c-Myc green intensity z-score,-0.997
same,z-score,"[9]; measured here: nuclear pErk red intensity z-score, stronger effect = higher value",0.771
same,inhibition,[10],-4.44% (inactive)
same,fluorescence slope,[11],-0.452 (inactive)
same,NADPH fluorescence slope,[12],-0.000101 (inactive)
same,slope,[13],0.00649 (inactive)
same,outcome,[14],inactive
same,normalised thallium flux (F/F0 slope),[1],0.00677 (inactive)
same,normalized thallium flux,PubChem AID 1714,0.0111 (active)
same,normalized thallium flux,[2],0.0294 (inactive)
same,thallium flux rate (normalised fluorescence),[5],0.00955 (active)
same,inhibition,[15],-8.89% (inactive)
same,inhibition,[16],8.28% (inactive)
same,inhibition,[17],23.8% (inactive)
